IMPase inh: membrane-permeable compound that blocks inositol monophosphatase. CHO-M1 cells, IP1 accumulation, HTRF TR-FRET ratio. inhibition (IP1 accumulation), % at 46.1 µM. 120,000 tested, under 10 active. AID 901; active = well fitted curve in the direction sought with a large enough effect in the signal ratio, not every such curve was filed as active; inconclusive = small, poorly fitted or top-dose-only effect, or a change in a side signal; inactive = no such curve, though single readings can be large or run the other way; the % refers to the signal ratio;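 also: cells stimulated with carbachol in lithium chloride buffer; plate controls were DMSO basal wells for no effect and reference inhibitor wells for full effect; higher means more IMPase inhibition seen as more IP1 and lower FRET ratio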
Target sequence (P97697 whole entry, looked up): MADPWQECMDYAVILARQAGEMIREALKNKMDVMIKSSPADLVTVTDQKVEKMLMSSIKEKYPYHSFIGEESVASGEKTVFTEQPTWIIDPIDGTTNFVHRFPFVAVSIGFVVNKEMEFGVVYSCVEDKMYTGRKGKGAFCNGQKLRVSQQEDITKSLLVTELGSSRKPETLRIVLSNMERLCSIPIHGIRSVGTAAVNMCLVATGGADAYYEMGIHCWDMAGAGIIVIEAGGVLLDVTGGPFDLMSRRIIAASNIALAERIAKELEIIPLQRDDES
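Cellular IMPase inhibition is scored as a rise in cytosolic IP1, detected by competitive TR-FRET between d2-labelled IP1 and a europium anti-IP1 antibody. M1-expressing CHO cells were stimulated with carbachol for 30 min at 37C, with lithium (50 mM LiCl) present in the buffer.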
IMPase Li inh: cell-permeable IMPase inhibitors with lithium potentiation; CHO-M1 cells, IP1 TR-FRET (IP-One), carbachol + lithium; Potency, µM (doses to about 59.4 µM), inactives show top-dose activity, negative = IMPase inhibition, hits mostly inhibitors; 0.35% of 210,000 active; AID 1457;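 also: IP1 builds up when IMPase is blocked and the TR-FRET signal falls; potency is read from the fitted curve at half-maximal effect; plate controls were basal vehicle for no effect and high inhibitor control for full effect; nearly all actives have a fitted effect of over 50% in size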
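IP1 accumulation measured by competitive TR-FRET in lysed CHO-M1 cells after 30 min compound exposure at 37C, with a small lithium addition to potentiate weak responses. Hill-equation AC50 from ratio and donor-channel data.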
NPSR antagonist: antagonists of human neuropeptide S receptor cAMP signaling | Q6W5P4 | CHO-NPSR cells, cAMP TR-FRET, antagonist mode | Potency, µM (top dose mostly 38.3 µM), inactives show at the top dose activity change, negative = inhibition, hits mostly inhibitors | 1% of 220,000 active | AID 1461; also: potency is read from the fitted curve at half-maximal effect; nearly all actives have a fitted effect of over 50% in size
HPGD block: inhibitors of human 15-hydroxyprostaglandin dehydrogenase (HPGD) | Potency, µM, for inactives: at the top dose activity change, negative = inhibition, most hits filed as inhibitors | purified HPGD, NADH fluorescence kinetic, PGE2 substrate | 4.3% of 150,000 active | P15428; active = well fitted inhibition curve with a large enough effect, not every such curve was filed as active; inconclusive = small, poorly fitted or top-dose-only effect, or another doubt; inactive = no such curve, though single readings can be large or run the other way; also: potency is read from the fitted curve at half-maximal effect
Target sequence (P15428 whole entry, looked up): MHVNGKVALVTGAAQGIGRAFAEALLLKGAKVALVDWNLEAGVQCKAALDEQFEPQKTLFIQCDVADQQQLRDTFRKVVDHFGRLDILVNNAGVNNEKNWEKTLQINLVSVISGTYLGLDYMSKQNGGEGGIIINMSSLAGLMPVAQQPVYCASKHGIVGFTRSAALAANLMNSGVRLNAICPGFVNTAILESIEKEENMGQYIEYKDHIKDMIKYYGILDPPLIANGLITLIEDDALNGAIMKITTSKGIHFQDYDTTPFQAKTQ
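20 nM HPGD preincubated 15 min at room temperature with compound in 50 mM Tris-HCl pH 8, 0.01% Tween 20. Started with 1 mM NAD+ and 30 uM prostaglandin E2; NADH fluorescence (360/450 nm) read 5 times over 30-s intervals, last minus first.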
ALOX12 inhib: blocks human 12-lipoxygenase activity; P18054; purified 12-hLO, xylenol orange hydroperoxide absorbance; Potency, µM (doses to about 57.1 µM), without a hit: top-dose activity change, negative = inhibition, most hits filed as inhibitors; 0.12% of 150,000 active; also: potency is read from the fitted curve at half-maximal effect; nearly all actives have a fitted effect of over 55% in size
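Hydroperoxide output read as Fe(III)-xylenol orange absorbance, 573-to-405 nm ratio, after 30 min reaction with 40 uM arachidonic acid. Enzyme: 150 nM purified human 12hLO, 15 min compound preincubation; 25 mM Hepes pH 7.0, room temperature.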
ALDH1A1 inh: blocks purified human ALDH1A1 activity. Purified ALDH1A1, NADH fluorescence, propionaldehyde substrate. Potency, µM (top dose mostly 75.3 µM), for inactives: top-dose activity, negative = inhibition, hits mostly inhibitors. 7.3% of 220,000 active. P00352; active = well fitted inhibition curve with a large enough effect, not every such curve was filed as active; inconclusive = small, poorly fitted or top-dose-only effect, or another doubt; inactive = no such curve, though single readings can be large or run the other way;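 also: potency is read from the fitted curve at half-maximal effect; plate controls were no enzyme wells and a reference inhibitor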
* = called active by the depositor; ? = inconclusive; . = no result shown; [ ] = remark or other dose. A selection: hits, their analogues and other compounds. The true share with any hit is near 8.9%. Unless noted, calls follow the shape of the dose curve; as a rule, active = well fitted curve in the direction sought with a large enough effect; inconclusive = small, poorly fitted or top-dose-only effect, or another doubt; inactive = no such curve, though single readings can be large; an effect the other way counts as inactive or inconclusive. Unless noted, % is scaled to controls: 0 for no effect and ±100 for the full control effect.

SMILES	IMPase inh	IMPase Li inh	NPSR antagonist	HPGD block	ALOX12 inhib	ALDH1A1 inh
O=C(NCc1ccco1)C1(S(=O)(=O)c2ccc(Cl)cc2)CC1	-4	9%[38.3 µM]	17%[46.1 µM]	-14%	2%	18µM*
CCN(CC)S(=O)(=O)c1ccc(N2CCCC2)c(NS(=O)(=O)c2ccc(F)cc2)c1	.	28%	-20%	-27%	-4%	0.63µM*
Cc1cccn2c(CNCCCn3ncc4ccccc43)c(C(=O)N3CCCCC3)nc12	.	7%	-6%	.	.	?
COC(=O)[C@H](Cc1ccccc1)NC(=O)O[C@@H]1C(=O)c2ccc(OC)cc2O[C@H]1c1cccc(C(F)(F)F)c1	.	2%	.	-15%	.	-1%
N#CCCCS(=O)(=O)c1nnnn1-c1ccc(F)cc1Br	.	8%	.	-10%	.	18µM*
N#C/C(C(N)=O)=c1/ccc2c(c1)N1C3=C(CCCC3)CC3CCCCC31N=2 (stereo unspecified)	?	88%[38.3 µM]	10µM*	0%	?	-8%
CC(=O)c1ccc(N2CCN(Cc3nc(Cc4ccccc4)no3)CC2)cc1	.	6%	30%	.	.	18µM*
C=CCOc1ccnc(-c2ccccc2)n1	.	.	39%	.	.	9%
Cc1ccc(C(=O)O/N=C2\CCSc3ccc(C)cc32)cc1	11	32%[38.3 µM]	2%[46.1 µM]	-13%	-1%	11%
Cc1ccc(S(=O)(=O)N(C)CC(=O)N2CCN(c3ccccn3)CC2)cc1	5	26%[38.3 µM]	-11%[46.1 µM]	-11%	-23%	-15%
NNC(=O)CCc1nc2ccc(O)cc2[nH]1	.	-5%	20%	.	.	-2%
O=C(NCCCO)/C(=C/c1ccco1)NC(=O)c1ccc(Br)o1	.	-1%	15%	-14%	4%	?
Cc1nc(NC(=O)c2ccccc2)sc1-c1csc(Nc2ccc(Cl)cc2)n1	2	-3%[38.3 µM]	-23%[46.1 µM]	-23%	-3%	?
CCC(=O)Nc1cc(Cl)ccc1N1CCN(C(=O)CC)CC1	4	0%[38.3 µM]	0%[46.1 µM]	-5%	-3%	-2%
Cc1c(C(=O)O)c(=S)sn1CCOc1ccccc1	9	20%[38.3 µM]	-3%[46.1 µM]	18µM*	-5%	-8%
O=C(O)CNC(=O)/C(=C/c1ccco1)NC(=O)/C=C/c1ccccc1	.	-5%	7%	-16%	-5%	16%
Cc1ccc(C(=O)n2c(=S)nc3ccccn32)cc1	-7	-12%[38.3 µM]	-24%[46.1 µM]	32µM*	-1%	22µM*
C#CCCCCCCCCCCCC(O)CC(O)COC(C)=O (stereo unspecified)	.	26%	.	-24%	-6%	14µM*
CCOC(=O)CSC1=C(C#N)C(c2ccccc2F)C(C(C)=O)=C(C)N1 (stereo unspecified)	-1	9%[38.3 µM]	-13%[46.1 µM]	-12%	-2%	?
CCn1c2ccccc2c2cc(/C=N/n3cnnc3)ccc21	8	2%[38.3 µM]	-8%[46.1 µM]	?	4%	?
O=C(NCCc1c[nH]c2ccccc12)C(=O)NCC1OCCCN1S(=O)(=O)c1cccs1 (stereo unspecified)	.	6%	5%	.	.	25µM*
COc1cc(/C=C2\C(=O)N(c3ccccc3)N=C2C)ccc1Oc1ccc([N+](=O)[O-])cc1[N+](=O)[O-]	.	-7%	-15%	13µM*	-10%	?
CC(=O)/C(=N/Nc1ccccc1C)N1CCOCC1	-4	14%[38.3 µM]	7%[46.1 µM]	-27%	3%	18µM*
CC(C)(C)c1ccccc1NC(=O)Cn1cnc2cc([N+](=O)[O-])ccc2c1=O	.	-9%	-1%	.	.	-11%
Cc1cc(C)n(-c2ccc(C(=O)N3CCc4ccccc43)cc2)n1	-6	12%[38.3 µM]	-14%[46.1 µM]	-18%	-7%	7%
SMILES	IMPase inh	IMPase Li inh	NPSR antagonist	HPGD block	ALOX12 inhib	ALDH1A1 inh
COc1ccc(O)c(/C=c2/sc3nc4cc(C)c(C)cc4n3c2=O)c1	10	-15%[38.3 µM]	-23%[46.1 µM]	7.9µM*	-1%	?
Cn1c(=O)c2c(nc(N3CCOCC3)n2CC(=O)c2ccccc2)n(C)c1=O	-5	-5%[38.3 µM]	-8%[46.1 µM]	-14%	0%	-1%
Cc1nc2ccc(NC(=O)c3sccc3C)cc2s1	1	6%[38.3 µM]	2%[46.1 µM]	-25%	3%	-8%
CCOC(=O)c1c(NC(=O)c2cccs2)sc(C)c1CC	-2	2%[38.3 µM]	?	?	-3%	-13%
CN(c1ccc(O)cc1)c1nc(-c2ccccc2)cs1	.	20%	-37%	16µM*	-5%	9%
O=C(O)CCN1C(=O)C2C3c4ccccc4C(c4ccccc43)C2C1=O (stereo unspecified)	.	.	5%	.	.	.
CCCC(=O)Nc1nnc(CCOC)s1	.	-1%	16%	-12%	24%	-4%
CC1=N/C(=C\c2ccc(OC(C)C)cc2)C(=O)N1c1ccc(C(=O)O)cc1	.	-2%	-5%	16µM*	2%	-8%
CC(Oc1ccccc1Cl)C(=O)N1CCOCC1 (stereo unspecified)	.	3%	10%	28µM*	-5%	?
O=C(CSCCO)Nc1ccc(C2CCCCC2)cc1	-9	-14%[38.3 µM]	4%[46.1 µM]	4.5µM*	-10%	7.1µM*
C/C(Cl)=C\Cn1c(N2CCCCCC2)nc2c1c(=O)n(C)c(=O)n2C	14	5%[38.3 µM]	-27%[46.1 µM]	4%	-4%	3.5µM*
CCOc1nc(CC(C)C)c2c(c1C#N)CC(C)(C)OC2	.	.	-31%	.	.	.
COC(=O)c1ccc(-n2nnnc2SCc2ccccc2OC)cc1	8	21%[38.3 µM]	?	-24%	-7%	14µM*
O=C(CN1C(=O)c2ccccc2C1=O)Nc1ccc(S(=O)(=O)NCC2CCCO2)cc1 (stereo unspecified)	-4	17%[38.3 µM]	-16%[46.1 µM]	-17%	3%	-6%
Cc1ccc([N+](=O)[O-])cc1N=Cc1ccc(Br)s1	9	3%[38.3 µM]	-16%[46.1 µM]	-15%	-23%	-8%
CCCC(=O)NC(=S)Nc1ccc(Cl)cn1	-8	8%[38.3 µM]	-19%[46.1 µM]	-14%	-4%	25µM*
Cc1ccc(NC(=S)N/N=C2\CC3CC=CC23)c(C)c1 (stereo unspecified)	.	-7%	19%	.	.	25µM*
COC(=O)c1scc(C#N)c1N/N=C(\C#N)S(=O)(=O)c1ccc(Cl)cc1	.	.	10µM*	.	.	.
COc1cccc(C(=O)NN2c3ccccc3CCc3ccccc32)c1	.	-6%	-5%	-21%	4%	-7%
O=C(O)CCC(=O)Nc1ccc(C(=O)N2CCCCC2)cc1	-4	7%[38.3 µM]	4%[46.1 µM]	0.71µM*	-1%	-6%
CCC(=O)N1CCc2cc(S(=O)(=O)CCC(=O)Nc3ccc(CC)cc3)ccc21	3	1%	-9%[46.1 µM]	-7%	-1%	2%
O=C1c2ccccc2C(=O)N1CCCSc1nc2ccccc2o1	9	-1%[38.3 µM]	-24%[46.1 µM]	20µM*	-6%	?
COc1cccc(SCC2CSc3nc4ccccc4c(=O)n32)c1 (stereo unspecified)	.	2%	-5%	.	.	-7%
Cc1cc(NC(=O)c2ccc([N+](=O)[O-])o2)ccc1NC(=O)c1ccco1	.	13%	-26%	.	.	25µM*
CC1Cc2ccccc2N1C(=O)CNc1cccc(S(=O)(=O)N2CCCC2)c1 (stereo unspecified)	.	4%	-15%	.	.	20µM*

Screening results from PubChem BioAssay.
